We go through 8 molecules from PubChem BioAssay (NCI).

This is part of a sample that, as a whole, favours compounds with a hit. Of some 79,000 tested, about 15% had one in any assay. Unmarked numbers belong to inactive results. The source made the active and inactive calls. No stated cut-off is given here; in the data, active means growth inhibition above about 70%; inactive means the rest.

This assay is described as follows: NCI Yeast Anticancer Drug Screen. Data for the rad18 strain (AID 177). As to conditions: S. cerevisiae rad18 mutant growth inhibition, hits give high values. How it is done: Growth inhibition of yeast strains with defined genetic alterations is measured as a screen for potential anti-cancer activity. Selected strains with alterations in DNA damage repair or cell cycle control were exposed to compounds and growth inhibition was measured relative to vehicle treated controls. The strain used in this assay is rad18

With `O/N=C/C1c2ccccc2-c2ccccc21`, the growth inhibition was 2% (at 1.2 µM); 11% (at 3.7 µM); 44% (at 11.0 µM); 74% (active) (at 33.0 µM); 97% (active) (at 100.0 µM).
In the same order, the values of `Cn1ncc2cc3c(Nc4ccc(Cl)cc4)cccc3nc21` are -2%, -4%, -3%, -2% and 52%.
As to `COc1ccc2oc(-c3ccc(Cl)cc3)c(N3CCN(C)CC3)c2c1`, the growth inhibition is, setting by setting: (at 1.2 µM) 1%; (at 3.7 µM) 4%; (at 11.0 µM) 91% (active); (at 33.0 µM) 99% (active); (at 100.0 µM) 99% (active).
On to `C/C(=N\NC(=S)NNC(=S)N(C)c1ccccc1)c1ccccn1`, for which the growth inhibition was 16% (at 1.2 µM); 31% (at 3.7 µM); 98% (active) (at 11.0 µM); 98% (active) (at 33.0 µM); 83% (active) (at 100.0 µM).
Consider `CC1=CCCC2C1(C)CCC(C)C2(C)Cc1cc(O)ccc1O` (stereo not given), for which the growth inhibition is 1% (at 1.2 µM); 24% (at 3.7 µM); 66% (at 11.0 µM); 98% (active) (at 33.0 µM); 94% (active) (at 100.0 µM).
The matching figures for `COc1ccc(N=N/C(=N\NC(=O)c2cc(Br)ccc2O)c2ccc(N(CCC#N)CCC#N)cc2OC)cc1`: 14%, 20%, 18%, 33% and 49%.
In the same order, the values of `S=C(S)NCC1CCC(CNC(=S)S)CC1` (stereo not given) are 2%, 6%, 16%, 18% and 78% (active).
In the same order, the values of `Cc1c2cc[n+](CCN3CCCCC3)cc2c(C)c2c1[nH]c1ccc(O)cc12` are -2%, -5%, -4%, -4% and 41%.
